Drawing on PubChem BioAssay AID504843 (Broad Institute, 2011), this text covers outcome for 104 compounds.

Out of some 1,200 compounds screened, about 360 (30%) were called active. The rule behind the calls is not given here. These entries were drawn from the full list. Results with a measured potency or affinity are listed apart.

The experiment in a line: bacterial growth inhibition, dose response, counter-screen, BacTiter-Glo luminescence, cherry-picked samples (AID 504843).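 Note: growth measured after 8 h incubation at 30 °C.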 The note with it: BacTiter-Glo ATP luminescence; series mostly up to 15 µM. (A counterscreen serves to expose hits that act by an unwanted route or on another target.)
Regarding `COC(=O)c1cnc(NNS(=O)(=O)c2ccc(C(F)(F)F)cc2)nc1C(F)(F)F`, the call was inactive.
With `COCn1c(-c2cccc(Br)c2)nc2ccccc21`, the outcome was inactive.
Turning to `CNC(=O)C1CCN(S(=O)(=O)c2c(C)noc2/C=C/c2cccc(OC)c2)CC1`, the compound was classed as inactive.
As for `O=C(c1ccc2nc[nH]c2c1)N1CCN(c2ncc(C(F)(F)F)cc2Cl)CC1`, the call was inactive.
As for `Cc1ccc(NC(=O)c2cccs2)cc1S(=O)(=O)Nc1cccc(Cl)c1`, the outcome was inactive.
The entry for `O=C1c2ccccc2CC1Sc1nnc(-c2ccncc2)o1` (centres undefined) is “inactive”; for `CC1=CC(=O)[C@@H](O)[C@@H](c2ccccc2Br)N1C` it is “inactive”.
The entry for `COc1ccc(NC(=O)CC2(CC(=O)O)CCCC2)cn1` is “inactive”; for `COc1ccc2[nH]c(C(=O)N(C)c3ccc(F)cc3F)cc2c1` it is “inactive”.
Turning to `COc1cccc(NC(=O)CSc2nc3ccccc3c(=O)n2CCCC(=O)NCC2CCCO2)c1` (centres undefined), the result was inactive.
`O=C(CSc1cn(CCNC(=O)c2c(F)cccc2F)c2ccccc12)NCC1CCCO1` (centres undefined): the outcome was inactive.
To `C=CCn1c(C)cc(C(=O)CSc2nnc3c(Cl)cc(Cl)cn23)c1C` belongs “inactive”; to `CCN(C1CCS(=O)(=O)C1)S(=O)(=O)c1cc(C)ccc1C` (centres undefined), “inactive”.
To `Fc1ccc(-n2c(-c3ccc4ccccc4n3)n[nH]c2=S)cc1Cl` belongs “inactive”; to `C=CCOc1cccc(C(=O)N2CCCC(CCC(=O)NCc3ccccc3F)C2)c1` (centres undefined), “inactive”.
`CC(C)c1cc(C(N)=O)c(NC(=O)c2cccc(COc3ccc(Cl)cc3)c2)s1`: the compound was called inactive.
The entry for `O=C(CSc1nc2ccccc2c(=O)[nH]1)N1CCN(c2ccccc2F)CC1` is “inactive”; for `CC(=O)N1c2ccc(S(=O)(=O)N3CCC(C(=O)N4CCN(c5ccccc5F)CC4)CC3)cc2CC1C` (centres undefined) it is “inactive”; for `CC(C)c1ccc(C2C(C#N)=C(N)Oc3c2oc(CO)cc3=O)cc1` (centres undefined) it is “inactive”.
As for `COC(=O)COc1ccc(-n2cnnn2)cc1`, the compound was called inactive.
For the compound `Cc1cccc(N(CC(=O)Nc2cccnc2)S(C)(=O)=O)c1`, the compound was called inactive.
With `O=C(Nc1c2c(nn1-c1ccccc1)CS(=O)(=O)C2)c1cccs1`, the call was inactive.
The entry for `COc1ccc(-c2nc3ccccc3o2)cc1NC(=O)c1ccc(Br)o1` is “inactive”.
For the compound `O=C(NNC(=S)Nc1cccc(Cl)c1)c1ccccc1OC(F)F`, the result was inactive.
The entry for `CC1CC(OC(=O)C(O)c2ccccc2)CC(C)(C)N1C` (centres undefined) is “inactive”.
The entry for `CCOc1ccc(-n2c(SCC(=O)O)nc3sc4c(c3c2=O)CCCC4)cc1` is “inactive”.
The entry for `NC(=O)NC(=O)CSc1nc2sc(-c3ccccc3)cc2c(=O)n1-c1ccccc1` is “inactive”.
Consider `CCNc1nc(NC(C)(C)C)nc(N(CC)n2cnnc2)n1`, for which the compound was called inactive.
For `CCCCS(=O)(=O)N1CCCC(C(=O)Oc2ccc(Cl)cc2)C1` (centres undefined), the compound was called inactive.
Consider `O=C(NCC1CCCO1)C1CCCN(S(=O)(=O)c2ccc(F)cc2)C1` (centres undefined), for which the compound was classed as inactive.
As to `COc1ccccc1C(C[N+](=O)[O-])c1c[nH]c2ccccc12` (centres undefined), the outcome was inactive.
The entry for `CCOC(=O)[C@H]1[C@H]2COc3ccc(Cl)cc3[C@@H]2N2C(=O)[C@H](C)NC(=O)[C@@]12C` is “inactive”.
To `O=C(c1ccc(-n2cncn2)c([N+](=O)[O-])c1)N1CCN(S(=O)(=O)c2ccc(Br)cc2)CC1` belongs “inactive”; to `CCCC(C(=O)NNC(=O)c1cc(C)oc1C)c1ccccc1` (centres undefined), “inactive”; to `Cc1cc(C(=O)c2ccccc2)c(NC(=O)CCl)s1`, “inactive”.
The entry for `O=C(O)c1ccc(/C=C2\SC(=Nc3ccccc3)N(c3ccccc3)C2=O)cc1` is “inactive”; for `CCC1CCCCN1CCNC(=O)CNS(=O)(=O)c1ccc2nc(C)sc2c1` (centres undefined) it is “inactive”.
Take `Cc1ccccc1NC(=O)NCCN1C(=O)C2C3C=CC(C3)C2C1=O` (centres undefined): the compound was called inactive.
As to `CCOc1ccc(NC(=O)CN2C(=O)/C(=C3\SC(=S)N(C4CCS(=O)(=O)C4)C3=O)c3ccccc32)cc1` (centres undefined), the outcome was inactive.
To `COc1cc(C(=O)Oc2cc(C)cc(C)c2)cc(OC)c1OC` belongs “inactive”; to `COc1ccc(C(=O)Nc2cnn(Cc3ccc(Cl)cc3)c2)cc1OC`, “inactive”.
To `CCOC(=O)CC(NC(=O)c1cccc2c1C(=O)N(Cc1cccnc1)C2)c1ccc(OCC)c(OC)c1` (centres undefined) belongs “inactive”; to `CCc1ccc(C(C(=O)NC2CCCC2)N(CCOC)C(=O)CCC(=O)Nc2cc(C)on2)cc1` (centres undefined), “inactive”; to `CCCCCCCCCCCCN1[C@@H](CC(=O)O)c2cc(C(F)(F)F)ccc2S1(=O)=O`, “inactive”.
Turning to `Cc1c(OCC(=O)NCCCN2CCOCC2)ccc2c1oc(=O)c1ccccc12`, the compound was classed as inactive.
Regarding `O=C(NCCCN1CCOCC1)c1cc2cc(Br)ccc2oc1=O`, the compound was classed as inactive.
To `COc1cccc(C2CC(c3cccc(OC)c3)n3nc(N)nc3N2)c1` (centres undefined) belongs “inactive”; to `Cc1ccc(NC(=O)C(c2ccc(Cl)cc2)N2CCCCC2)cc1` (centres undefined), “inactive”.
`CC(=O)c1ccc(NC(=S)NC(C)c2ccc(Cl)cc2Cl)cc1` (centres undefined): the result was inactive.
The entry for `CCc1ncc(C)nc1CC` is “inactive”; for `CN1CCN(C(=S)c2cn(Cc3ccc(Br)cc3)c3ccccc23)CC1` it is “inactive”; for `Cc1nn(-c2ccccc2)c(Cl)c1/C=N/NC(=O)c1ccn[nH]1` it is “inactive”.
On to `Cc1nn(-c2ccccc2)c(Cl)c1/C=C(\CC(=O)O)c1nc2ccccc2s1`, for which the compound was classed as inactive.
The entry for `COc1ccc(C(=O)NCC(=O)N/N=C/C(C)=C/c2ccco2)cc1OC` is “inactive”; for `N/C(=N\OS(=O)(=O)c1ccccc1)c1cccnc1` it is “inactive”; for `CC(Sc1nc2ccccc2c(=O)n1C)C(=O)NC1CCCCC1C` (centres undefined) it is “inactive”.
Turning to `O=C(NCc1cccs1)c1cccnc1C(=O)O`, the call was inactive.
To `CCOCCCNS(=O)(=O)c1ccc(Br)cc1` belongs “inactive”.
Take `O=C1OCCN1C(=O)[C@H]1[C@H](c2ccc(Cl)cc2)C(c2ccccc2)=NN1c1ccccc1`: the compound was classed as inactive.
To `O=C(Nc1ccc2c(c1)OCCO2)N1CCN(c2ccc(F)cc2)CC1` belongs “inactive”; to `COc1ccc(N2CCN(C(=O)C3CCCN(S(=O)(=O)c4cccc5cccnc45)C3)CC2)cc1` (centres undefined), “inactive”.
The entry for `COc1ccc(Cn2nnnc2C(c2cc3ccc(OC)cc3[nH]c2=O)N2CCC(C)CC2)cc1` (centres undefined) is “inactive”; for `CCS(=O)(=O)c1ccc(NC(=O)c2ccccc2Cl)c(O)c1` it is “inactive”.
To `Cc1ccc(S(=O)(=O)N(CC(=O)Nc2ccccc2-c2ccccc2)c2ccc(C)cc2C)cc1` belongs “inactive”; to `CCn1c(CCn2c3ccccc3c3ccccc32)n[nH]c1=S`, “inactive”.
Consider `CC(=O)NC(Cc1ccc(F)c(F)c1)C(=O)NC1CCN(c2c(Cc3ccccc3)c(C)nc3ncnn23)CC1` (centres undefined), for which the compound was classed as inactive.
The entry for `O=C(Nc1cc(F)ccc1F)C1CCCN(c2ncnc3c2nc2n3CCCCC2)C1` (centres undefined) is “inactive”; for `CCN(CC)S(=O)(=O)c1ccc(NC(=O)Cc2cccs2)cc1` it is “inactive”; for `Oc1ccc(/C=N/Nc2ccccc2)cc1` it is “inactive”.
As for `COc1ccc(-c2cc(C(F)(F)F)c3c(n2)sc2c(O)cc(=O)[nH]c23)c(OC)c1`, the call was inactive.
For the compound `CC(C)c1cccc(C(C)C)c1OC(=O)[C@H]1OC(C(C)(C)C)=C[C@@H]1c1ccccc1`, the compound was classed as inactive.
Turning to `COC(=O)CN1C(=O)C(O)=C(C(C)=O)C1c1ccc([N+](=O)[O-])cc1` (centres undefined), the compound was classed as inactive.
For `Cc1c(N2C(=O)c3cccc4cccc(c34)C2=O)c(=O)n(-c2ccccc2)n1C`, the result was inactive.
`CCCc1c(O)nc(SC2CC(=O)N(c3ccc(OC)cc3)C2=O)[nH]c1=O` (centres undefined): the compound was called inactive.
As for `CC(C)CNC(=S)NC1CCCC1`, the outcome was inactive.
Regarding `COc1cc(SC)ccc1C(=O)Nc1cc(C)ccn1`, the compound was classed as inactive.
The entry for `COc1cc2cc(C(c3nnnn3Cc3ccc(F)cc3)N3CCCCCC3)c(=O)[nH]c2cc1OC` (centres undefined) is “inactive”; for `O=C(O)C1CCCCN1S(=O)(=O)c1ccc(Cl)s1` (centres undefined) it is “inactive”.
To `O=S(=O)(NC1CCCC1)c1cc(F)ccc1F` belongs “inactive”.
To `Cc1cc(=O)oc2cc(OCC(=O)OCC(=O)N3CCc4ccccc43)ccc12` belongs “inactive”.
As to `CCc1nc2nc(C)c(NS(=O)(=O)c3ccc(Cl)s3)c(=O)n2[nH]1`, the compound was classed as inactive.
As to `Cc1ccc(=O)n(-c2ccccc2)c1`, the compound was classed as inactive.
`COc1ccc(Cl)cc1S(=O)(=O)Nc1noc2ccccc12`: the result was inactive.
For `COc1ccc(Cc2nnc(NS(=O)(=O)c3ccc(Cl)cc3)s2)cc1OC`, the call was inactive.
To `CC(C)(CO)[C@@H](O)C(=O)NCCC(=O)O` belongs “inactive”; to `COc1cc(C(=O)NCCOC(=O)c2cccc(N(C)C)c2)cc(OC)c1OC`, “inactive”.
The entry for `N#Cc1c(N)nc2c(c1-c1ccncc1)CCCCC2` is “inactive”; for `Cc1ccccc1-n1c(SCC(=O)N2CCOCC2)nc(O)c(Cc2ccccc2)c1=O` it is “inactive”; for `CN(Cc1ccccc1)C(=O)N1CCOCC1` it is “inactive”.
In the case of `Cc1cc(C)n2nc(SC(C)C(=O)N3CC(C)OC(C)C3)nc2n1` (centres undefined), the outcome was inactive.
The entry for `CN1CCN(c2ccc(S(=O)(=O)N3CCCCC3)cc2NC(=O)c2cccc([N+](=O)[O-])c2)CC1` is “inactive”.
Turning to `COc1ccc(OC)c(NC(=O)c2cccnc2)c1`, the result was inactive.
Turning to `O=C(O)c1ccc(N/N=C/c2ccc(-c3ccccc3)cc2)cc1`, the compound was classed as inactive.
As for `O=C(O)c1ccc(NS(=O)(=O)c2cc(C(=O)O)ccc2Br)cc1`, the outcome was inactive.
To `Cc1ccnc(NS(=O)(=O)c2ccc(NS(=O)(=O)c3ccccc3)cc2)n1` belongs “inactive”; to `Brc1ccc(NC2=Nc3ccccc3CC2)cc1`, “inactive”.
As to `C[C@@H]1O[C@@H](Oc2c(-c3ccc(O)c(O)c3)oc3cc(O)cc(O)c3c2=O)[C@H](O)[C@H](O)[C@H]1O`, the call was inactive.
To `C[C@H](NC(=O)c1nc[nH]c1C(=O)NCc1ccc(CNC(=O)OC(C)(C)C)cc1)c1ccccc1` belongs “inactive”; to `CC(C)(C)OC(=O)[C@H](Cc1ccccc1)NC(=O)c1nc[nH]c1C(=O)NC1CCN(C(=O)OC(C)(C)C)CC1`, “inactive”; to `O=C(CCc1ccccc1)N1CCN(Cc2ccc(F)cc2Cl)CC1`, “inactive”.
Consider `Cn1cc(CN2CCC(CO)(CCCc3ccccc3)CC2)c(-c2ccccc2)n1`, for which the compound was called inactive.
For `CCCn1c(N)c(C(=O)CSc2nc(C)cs2)c(=O)n(C)c1=O`, the compound was called inactive.
Turning to `O=C(Nc1ccccc1OC(F)F)c1oc2ccccc2c1COc1ccccc1`, the call was inactive.
To `O=C(O)CC(NCc1ccco1)C(=O)OCCc1ccccc1` (centres undefined) belongs “inactive”.
